Assay in all cases: glycan array binding signal (z-score within array); higher = stronger binding
Assay [1] concerns Fuc(a1-2)[GalNAc(a1-3)]Gal(b1-4)GlcNAc. Particulars: glycan notation: IUPAC condensed, linker removed. The procedure, abridged:
(§1)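 Glycan array data were curated from 3228 arrays in the Consortium for Functional Glycomics database and kept only where the protein sequence was available. Glycan names were converted to IUPAC-condensed notation, and columns mapping to the same glycan were averaged. The binding signal is a within-array Z-score, averaged across arrays of the same protein sequence at different concentrations or buffers and across linkers. Negative Z-scores can be read as non-binding.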

Assay [2] concerns Fuc(a1-3)[Gal(b1-4)]GlcNAc(b1-2)Man. To be noted: glycan notation: IUPAC condensed, linker removed; mutation: R125K. The procedure, abridged: as §1
Assay [3] has as its system Fuc(a1-2)[GalNAc(a1-3)]Gal(b1-4)Glc. Particulars: glycan notation: IUPAC condensed, linker removed. The procedure, abridged:
as §1

In assay [4] the test system is Fuc(a1-2)[GalNAc(a1-3)]Gal(b1-4)[Fuc(a1-3)]GlcNAc(b1-3)GalNAc. To be noted: glycan notation: IUPAC condensed, linker removed. The procedure, abridged:
as §1

The subject of assay [5] is Fuc(a1-2)[GalNAc(a1-3)]Gal(b1-4)[Fuc(a1-3)]GlcNAc. Particulars: glycan notation: IUPAC condensed, linker removed. The procedure, abridged: as §1
Assay [6] deals with Fuc(a1-3)[Gal(b1-4)]GlcNAc(b1-2)Man(a1-6)[Gal(b1-4)GlcNAc(b1-2)Man(a1-3)]Man(b1-4)GlcNAc(b1-4)GlcNAc. Particulars: glycan notation: IUPAC condensed, linker removed. The procedure, abridged: as §1
The subject of assay [7] is Fuc(a1-2)[GalNAc(b1-3)]Gal. To be noted: glycan notation: IUPAC condensed, linker removed. The procedure, abridged: as §1
Assay [8] relates to Fuc(a1-2)[GalNAc(a1-3)]Gal. To be noted: glycan notation: IUPAC condensed, linker removed. The procedure, abridged:
as §1

For assay [9], the system named is Fuc(a1-2)[GalNAc(a1-4)]Gal(b1-4)GlcNAc. Particulars: glycan notation: IUPAC condensed, linker removed. The procedure, abridged: as §1
The test system of assay [10] is Fuc(a1-3)[Gal(b1-4)]Glc6S. To be noted: glycan notation: IUPAC condensed, linker removed. The procedure, abridged: as §1

10 substances from the supplement of paper PMC8728848 can be followed below.

This is one part of a sample in which the strongest signals are shown more often than they occur.

Sequence of PILRb (Mus musculus), Q2YSF2 (Q2YSF2 entry or part of it): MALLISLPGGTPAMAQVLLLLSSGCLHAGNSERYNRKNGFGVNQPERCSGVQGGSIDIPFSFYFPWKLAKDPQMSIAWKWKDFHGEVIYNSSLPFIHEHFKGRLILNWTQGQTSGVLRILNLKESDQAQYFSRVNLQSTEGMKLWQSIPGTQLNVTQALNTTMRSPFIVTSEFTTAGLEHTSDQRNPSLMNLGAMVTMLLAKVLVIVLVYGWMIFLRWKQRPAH
Sequence of CHI3L1 (Homo sapiens), P36222 (P36222 whole entry): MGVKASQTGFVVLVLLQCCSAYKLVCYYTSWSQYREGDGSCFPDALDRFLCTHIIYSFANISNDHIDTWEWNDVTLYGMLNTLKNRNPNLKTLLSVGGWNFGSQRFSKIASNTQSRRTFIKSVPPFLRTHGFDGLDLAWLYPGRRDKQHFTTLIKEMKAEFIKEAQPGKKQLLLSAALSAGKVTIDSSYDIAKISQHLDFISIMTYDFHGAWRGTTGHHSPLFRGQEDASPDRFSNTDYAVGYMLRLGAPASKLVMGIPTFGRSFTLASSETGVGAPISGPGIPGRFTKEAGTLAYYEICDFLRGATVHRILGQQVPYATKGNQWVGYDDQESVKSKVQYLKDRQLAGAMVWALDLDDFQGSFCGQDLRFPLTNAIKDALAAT
Sequence of Aggrecan (Rattus norvegicus), NP_071526 (chain, as listed by the source): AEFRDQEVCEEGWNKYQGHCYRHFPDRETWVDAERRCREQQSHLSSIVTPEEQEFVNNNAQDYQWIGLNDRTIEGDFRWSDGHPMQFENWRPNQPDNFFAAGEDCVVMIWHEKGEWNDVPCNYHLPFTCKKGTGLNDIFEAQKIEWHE
Sequence of 6RG (Lolium perenne) (chain, as listed by the source): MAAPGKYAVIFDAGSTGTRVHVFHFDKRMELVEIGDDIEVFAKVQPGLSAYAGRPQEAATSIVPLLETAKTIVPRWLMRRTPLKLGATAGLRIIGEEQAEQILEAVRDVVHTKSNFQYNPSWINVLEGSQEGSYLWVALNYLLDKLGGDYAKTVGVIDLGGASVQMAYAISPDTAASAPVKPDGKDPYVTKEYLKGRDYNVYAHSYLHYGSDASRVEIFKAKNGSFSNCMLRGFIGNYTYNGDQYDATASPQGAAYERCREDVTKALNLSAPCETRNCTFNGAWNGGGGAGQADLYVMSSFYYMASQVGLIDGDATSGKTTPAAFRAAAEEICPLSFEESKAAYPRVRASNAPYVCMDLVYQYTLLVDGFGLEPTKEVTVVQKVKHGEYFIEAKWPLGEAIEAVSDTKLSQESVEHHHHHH
Sequence of 6RG (Lolium perenne), B9U140 (B9U140 entry or part of it): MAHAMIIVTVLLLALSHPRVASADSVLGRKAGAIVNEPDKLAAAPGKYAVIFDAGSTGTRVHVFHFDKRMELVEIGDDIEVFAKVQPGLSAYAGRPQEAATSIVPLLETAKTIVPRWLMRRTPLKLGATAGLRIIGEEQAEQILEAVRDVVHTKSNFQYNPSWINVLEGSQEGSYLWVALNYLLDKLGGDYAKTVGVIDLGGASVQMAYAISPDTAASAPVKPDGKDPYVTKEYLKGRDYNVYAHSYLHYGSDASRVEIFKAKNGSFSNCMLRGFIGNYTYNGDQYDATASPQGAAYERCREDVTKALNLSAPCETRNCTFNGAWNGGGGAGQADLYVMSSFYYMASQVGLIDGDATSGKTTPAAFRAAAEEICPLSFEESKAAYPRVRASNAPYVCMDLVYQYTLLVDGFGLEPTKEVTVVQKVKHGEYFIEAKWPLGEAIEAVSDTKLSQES
Sequence of Neurocan (Homo sapiens), O14594 (O14594 other isoform, or with tags, fused parts or gaps): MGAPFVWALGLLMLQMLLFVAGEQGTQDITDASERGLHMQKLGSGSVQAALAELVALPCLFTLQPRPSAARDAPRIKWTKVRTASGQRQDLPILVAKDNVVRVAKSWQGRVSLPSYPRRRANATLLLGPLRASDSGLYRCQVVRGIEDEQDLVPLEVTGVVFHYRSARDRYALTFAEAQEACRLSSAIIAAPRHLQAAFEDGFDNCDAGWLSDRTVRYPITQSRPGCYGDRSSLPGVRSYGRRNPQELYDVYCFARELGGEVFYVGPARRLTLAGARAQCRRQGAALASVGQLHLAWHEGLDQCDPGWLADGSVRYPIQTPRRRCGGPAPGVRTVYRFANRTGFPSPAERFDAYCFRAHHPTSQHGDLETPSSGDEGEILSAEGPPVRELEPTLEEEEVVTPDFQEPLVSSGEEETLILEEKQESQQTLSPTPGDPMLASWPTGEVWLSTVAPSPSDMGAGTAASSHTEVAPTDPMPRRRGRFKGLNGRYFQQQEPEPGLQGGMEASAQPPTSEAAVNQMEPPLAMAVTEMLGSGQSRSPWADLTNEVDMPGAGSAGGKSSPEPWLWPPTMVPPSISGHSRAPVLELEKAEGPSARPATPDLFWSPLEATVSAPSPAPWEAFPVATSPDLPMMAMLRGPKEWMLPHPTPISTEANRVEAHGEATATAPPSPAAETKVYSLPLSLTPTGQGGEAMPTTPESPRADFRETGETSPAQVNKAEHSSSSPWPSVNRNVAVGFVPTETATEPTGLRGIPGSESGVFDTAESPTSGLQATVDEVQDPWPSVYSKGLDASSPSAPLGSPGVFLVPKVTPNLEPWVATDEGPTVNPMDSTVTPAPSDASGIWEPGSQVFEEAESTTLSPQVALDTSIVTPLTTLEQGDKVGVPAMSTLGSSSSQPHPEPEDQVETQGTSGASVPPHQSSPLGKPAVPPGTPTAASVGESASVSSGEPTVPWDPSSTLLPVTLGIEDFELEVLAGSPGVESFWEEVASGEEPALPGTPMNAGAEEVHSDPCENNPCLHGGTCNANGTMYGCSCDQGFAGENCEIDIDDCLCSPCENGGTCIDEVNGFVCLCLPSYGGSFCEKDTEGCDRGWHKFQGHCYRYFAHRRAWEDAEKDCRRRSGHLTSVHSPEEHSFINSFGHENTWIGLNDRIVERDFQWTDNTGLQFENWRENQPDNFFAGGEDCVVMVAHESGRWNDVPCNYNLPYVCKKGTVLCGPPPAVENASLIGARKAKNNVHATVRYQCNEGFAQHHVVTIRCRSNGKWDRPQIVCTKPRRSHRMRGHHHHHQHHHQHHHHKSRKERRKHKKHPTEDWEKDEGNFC
Sequence of wLAT-1A (Homo sapiens), Q01650 (Q01650 whole entry): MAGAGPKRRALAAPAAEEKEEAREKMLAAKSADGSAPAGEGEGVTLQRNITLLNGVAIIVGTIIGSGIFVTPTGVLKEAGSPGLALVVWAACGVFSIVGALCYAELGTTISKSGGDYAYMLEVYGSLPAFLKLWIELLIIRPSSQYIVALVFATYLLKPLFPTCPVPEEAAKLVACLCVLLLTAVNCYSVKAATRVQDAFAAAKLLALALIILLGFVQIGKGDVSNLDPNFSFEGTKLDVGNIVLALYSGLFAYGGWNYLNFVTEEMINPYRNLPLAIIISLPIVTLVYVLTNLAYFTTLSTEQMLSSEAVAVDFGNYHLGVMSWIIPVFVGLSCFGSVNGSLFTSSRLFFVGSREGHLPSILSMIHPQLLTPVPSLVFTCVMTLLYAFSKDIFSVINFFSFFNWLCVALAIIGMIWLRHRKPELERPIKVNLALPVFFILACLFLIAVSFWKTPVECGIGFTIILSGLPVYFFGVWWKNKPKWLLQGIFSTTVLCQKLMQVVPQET
Sequence of Avaren (Actinomycete K97) (chain, as listed by the source): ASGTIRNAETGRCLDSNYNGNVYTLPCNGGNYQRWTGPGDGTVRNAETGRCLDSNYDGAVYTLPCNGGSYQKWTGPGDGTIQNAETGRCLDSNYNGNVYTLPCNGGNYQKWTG

With 6RG (Lolium perenne), B9U140, in assay [1], the “glycan array binding signal (z-score)” value is -0.075.
Consider Siglec-8 (Homo sapiens), Q9NYZ4, for which the “glycan array binding signal (z-score)” value is -0.376 in assay [1] (mutation: R125K) and -0.3 in [2].
For the substance wLAT-1A (Homo sapiens), Q01650, in [3], the “glycan array binding signal (z-score)” value is 0.692.
For the substance PILRb (Mus musculus), Q2YSF2, the “glycan array binding signal (z-score)” value in [4] is 11.4; in assay [5], 2.67; in [6], -0.477.
For the substance Aggrecan (Rattus norvegicus), NP_071526, the figures for the “glycan array binding signal (z-score)” value in [5] and in [7] were 0.401 and 17.3, respectively.
As to MpAFP RI GFP (Marinomonas primoryensis), the “glycan array binding signal (z-score)” value in assay [8] was -0.389.
Still for that read-out and setting: to Neurocan (Homo sapiens), O14594 belongs -0.021.
Take Avaren (Actinomycete K97): the “glycan array binding signal (z-score)” value in assay [9] is -0.123.
Regarding 6RG (Lolium perenne), the entries for the “glycan array binding signal (z-score)” value in assay [9] and in assay [6] were -0.148 and -0.247, respectively.
For CHI3L1 (Homo sapiens), P36222, the “glycan array binding signal (z-score)” value was 0.059 in [7] and -0.082 in assay [10].
